# According to ChEMBL document CHEMBL1157539, “Thousands of chemical starting points for antimalarial lead identification” (Nature, 2010):
# Test system: HepG2
# Test: GSK_TCMDC: Percent inhibition of human HepG2 cell line. Test compounds present at 10uM.
# Assay type: functional
row,Compound,Inhibition [%]
1,Cc1cccc2nc(-c3cccc(-c4cccc(NC(=O)C5CC(=O)Nc6ccccc65)c4)c3)[nH]c12 (stereo not given),13
2,O=C(Nc1cccc(-c2cccc(-c3ccc(F)cc3)n2)c1)c1ccc([N+](=O)[O-])o1,100
3,COc1ccc(Nc2ncc3c(-c4ccc(NC(=O)c5cccc(C(F)(F)F)c5)cc4)c[nH]c3n2)cc1OC,26
4,COc1ccc(NC(=O)Nc2ccc(Nc3nc(C)cc(N(C)C)n3)cc2)cc1,11
5,Nc1nonc1-c1nc2c(-c3cccc(Cl)c3)nccc2n1CCCNC(=O)Cc1ccc(Cl)cc1,0
6,CC(C)C[C@H](NC(=O)[C@H](Cc1ccccc1)NC(=O)CCN1C(=O)COc2ccc(C(=O)O)cc21)C(=O)NC(CC1CCCCC1)C(O)CC(=O)NCCCn1ccnc1.Cl.O (stereo not given in full),0
7,O=C(NCc1cccc(F)c1)Nc1cccc(-c2ccc(-c3nc4cc(F)ccc4[nH]3)cc2)c1,46
8,Cl.O=C(NCCCCN1CCC(O)(c2ccc(Cl)cc2)CC1)c1ccc(Br)cc1,41
9,Cc1ccc(Nc2nc3cc(Nc4ccnc(Nc5ccc(CS(C)(=O)=O)cc5)n4)ccc3o2)cc1,54
10,COc1ccc(NC(=O)/C=C/c2ccccc2Cl)cc1OCCN1CCC(N2CCCCC2)CC1,3
11,CCC(C)(C)c1ccc(Oc2ccc(NC(=O)Nc3ccc(Cl)c(Cl)c3)cc2)cc1,13
12,O=C(COc1cnc2ccccc2n1)Nc1ccccc1Sc1ccc(Cl)cc1,6
13,O=S(=O)(c1csc2ccccc12)N(CCC(O)(C(F)(F)F)C(F)(F)F)Cc1cccc(O)c1,0
14,CCOc1cc(C(=O)NC2CCN(Cc3ccccc3)C2)ccc1-c1nc2cc(Cl)ccc2[nH]1 (stereo not given),7
15,Cl.O=S(=O)(c1ccc(OCc2ccc(Cl)cc2)cc1)c1cc2c(cc1OCc1ccccc1)CCN(CC1CC1)CC2,19
16,COc1ccc(-c2ccnc(-c3cccc(-c4ccccn4)n3)c2)cc1,44
17,CC(CO)(CO)NCc1cc2c3ccccc3c(CNC(C)(CO)CO)cc2c2ccccc12.CS(=O)(=O)O,40
18,Cc1cc(CN2CC[C@H](NC(=O)c3ccc(Cl)c(Cl)c3)C2)ccc1OC1CCN(Cc2ccccc2)CC1.O=C(O)C(F)(F)F,59
19,N#Cc1cc(C(=O)c2cc(Cl)ccc2O)cn(-c2cc(Cl)cc(Cl)c2)c1=O,34
20,CCc1cc2c3c(N)nc(N)nc3ccc2n1C(CC)CC,71

row,Compound,Inhibition [%]
1,COc1cc(NC(=O)CCCCCCCN2CCN(C)CC2)c2ncccc2c1,2
2,CCCNCc1ccc(-c2ccc(CN(CCOC)C(=O)c3ccco3)cc2)nc1.O=C(O)C(F)(F)F,1
3,COc1ccc(NC(=O)[C@H](CC(C)C)Nc2ccnc(NCCc3ccc(F)cc3)n2)cc1.O=C(O)C(F)(F)F,0
4,Cc1cc(=O)c2cc(-c3ccc(OC(F)(F)F)cc3)ccc2[nH]1,0
5,CC(Cc1ccc(NC(=O)c2ccc(NCCc3ccccc3)cc2)cc1)NCCc1cccc(Cl)c1.Cl (stereo not given),25
6,COc1cc(Cc2c(C)nc3nc(N)nc(N)c3c2C)c(Br)c(OC)c1OC.Cl,44
7,CC(C)N1CCN(C(=O)c2ccc(CNCCCN3CCN(c4cccc(Cl)c4Cl)CC3)o2)CC1.Cl,41
8,CCOc1ccc2[nH]c(C)cc(=NN=Cc3cccc(C)n3)c2c1,6
9,O=C(/C=C/c1ccc(Cl)c(Cl)c1)NCCCCCN1CCCC(CNC(=O)Nc2ccc(C(F)(F)F)cc2)C1 (stereo not given),27
10,COc1ccc2c(c1)CCCC2NCCCCNC(=O)c1ccc(NC(=O)c2ccc(Cl)cc2)cc1 (stereo not given),27
11,CC(=O)Nc1ccc(C(=O)Nc2ccc(-c3cccc(-c4nc5ccccc5[nH]4)c3)cc2)cn1,34
12,Cc1cc(N(CCN2CCCCC2)CCN2CCCCC2)nc(Nc2ccc(Cl)cc2)n1.Cl,19
13,Cl.N#Cc1ccc2c(c1)CCN(CCC1CCC(NC(=O)/C=C/c3cc(Br)cs3)CC1)CC2 (stereo not given),3
14,CCCCCCC(C)c1cc(O)c2c(c1)OC(C)(C)C=C2c1ccncc1 (stereo not given),0
15,O=C(Nc1ccc2nc3n(c(=O)c2c1)CCCCC3)C(=O)N1CCN(c2ccc(F)cc2)CC1,10
16,Cc1cccc(-c2ccc(NC(=O)Nc3ccc4nccc(N5CCN(C)CC5)c4c3)cc2C)n1.Cl,4
17,O=C(O)C(F)(F)F.c1cnc2ccc(NCc3ccc(-c4ccc(CNC5CCCC5)cc4)cc3)cc2c1,27
18,Cc1cc(F)ccc1-c1nc(Nc2ccncc2)c2ccn(C)c2n1,9
19,CCn1c(-c2ccccc2)cc2nnc3ccccc3c21,34
20,COc1ccc2nc(-c3ccccc3)cc(N/N=C/c3ccc([N+](=O)[O-])o3)c2c1,90
